Laboratory results reported in PubChem BioAssay AID1700 (The Scripps Research Institute Molecular Screening Center, 2009).
About 670 (0.23%) of roughly 290,000 compounds were called active. The list comes from a sample in which actives are over-represented; it also holds similar structures and randomly drawn compounds. A number with no mark means an inactive call.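 The calls were made as follows: active = inhibition above a per-plate limit of that plate's mean compound inhibition plus 3 SD (cut at about 60% in these data); inactive = the rest.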

test: KLF5 expression inhibitors, primary screen, DLD-1 cells, luminescence (AID 1700); conditions: DLD-1 KLF5 promoter-luciferase reporter, at 5 µM, stronger effect = higher value;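 also: 0% = DMSO wells and 100% = LY294002 at 200 µM; higher means less KLF5 promoter-driven luciferase light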

Compound	inhibition
CN(CCO)c1ccc(/C=N/Nc2nncc3ccccc23)cc1	68.3% (active)
N#CCSc1nc(-c2ccccc2)nc2ccc(F)cc12	-32.8%
C=CCc1ccccc1OCC(=O)N/N=C/c1ccccc1OCC	-10.7%
CCn1c(SCC(=O)Nc2nccs2)nnc1-c1ccco1	-15.7%
CCOC(=O)c1sc(NC(=O)c2sc(C)nc2C)nc1C	79% (active)
Cc1csc(NC(=O)CSc2nnc(-c3cccnc3)o2)n1	-90.3%
COc1cc2c(cc1OC)CN(C(=O)c1cc(=O)c3ccccc3o1)CC2	37.6%
COc1ccc(Cc2nnc(SCC(=O)Nc3ccc(C)c(C)c3)o2)cc1OC	-24.5%
COc1cc2c(cc1O)[C@H](Cc1ccc(Oc3cc(C[C@@H]4NCCc5cc(OC)c(O)cc54)ccc3O)cc1)NCC2	-7.79%
COc1ccc(CNc2nccs2)cc1	-8.32%
CCc1ccc(OCC2c3cc(OC)c(OC)cc3CCN2C(C)=O)cc1 (configuration not stated)	-8.46%
O=C(N/N=C/c1sc(N2CCCCC2)nc1-c1cccs1)c1cccnc1	-30.2%
COc1cccc(/C=N/NC(=O)c2[nH]nc3c2CCc2ccccc2-3)c1O	5.06%
C/C(=N\Nc1nncc2ccccc12)c1ccc(Cl)c([N+](=O)[O-])c1	-127%
COc1ccc(CS(=O)/C(Cl)=C(/Cl)C(=O)Nc2ccc(OC)nc2)cc1 (configuration not stated)	100% (active)
NS(=O)(=O)c1ccc(CCNS(=O)(=O)c2cccc3cccnc23)cc1	-50.1%
Cc1cc(N/N=C\c2ccc(Br)cc2)nc(-n2nc(C)cc2C)n1	3.64%
O=C(NC(Nc1nc2ccc([N+](=O)[O-])cc2s1)(C(F)(F)F)C(F)(F)F)c1ccccc1	67.7% (active)
CC(=O)c1ccc(N2Cc3ccccc3C2)cc1	-125%
Cc1ccc(S(=O)(=O)N(Cc2ccccc2)c2ccccn2)cc1[N+](=O)[O-]	-20.6%
COC(=O)c1ccc(COc2ccc(/C=C/C(=O)c3ccc(OC)c(CSCC(=O)O)c3)cc2OC)cc1	26.8%
CN(c1cccc(NC(=O)c2ccc(CN3CCc4ccccc4C3)cc2)c1)S(C)(=O)=O	-29.8%
CCCCC(C(=O)NC(C)(C)C)N(Cc1ccccc1)C(=O)c1snc(C(N)=O)c1N (configuration not stated)	-18.5%
CCC(=O)NC(Nc1nc2ccc(C)cc2s1)(C(=O)OC)C(F)(F)F (configuration not stated)	21.2%
O=C(COc1ccc(Cl)cc1)NCCS(=O)(=O)N1CCN(c2ccc(F)cc2)CC1	-3.45%

Compound	inhibition
CC[C@]1(c2ccccc2OC)C(=O)N(C(=O)OC)N1C(=O)OC	-7.14%
Cn1nccc1C(=O)NC1CCCc2c1cnn2-c1ccccc1F (configuration not stated)	-17%
CC(C)CCn1c(=O)c2c(nc3n2CCCN3Cc2ccccc2)n(C)c1=O	-4.63%
Cn1cc(C(=O)c2ccc(Cl)cc2Cl)cc1C(=O)NN	-35.5%
Cc1ccc2c(c1)N(S(=O)(=O)c1cc(-c3cc(C)no3)ccc1C)CCO2	-37.9%
Oc1cccc(/C=N/Nc2ccc(Cl)nn2)c1O	84.3% (active)
O=C(NCCc1ccc(Cl)cc1)C1CCCN1C(=O)NCc1ccccc1 (configuration not stated)	-14.2%
COc1ccccc1C1C2=C(COC2=O)Nc2cc3c(cc21)OCO3 (configuration not stated)	75.8% (active)
CCOC(=O)CSC1=C(C#N)C(c2ccco2)C(C(=O)OCc2ccccc2)=C(C)N1 (configuration not stated)	-11.8%
COc1cccc(/C=N/Nc2cc(C)nc(-c3ccccc3O)n2)c1O	-137%
Cc1ccc(O)c(NC(=O)c2cc(-c3ccco3)on2)c1	-124%
CCOc1ccc(C2C3=C(CCCC3=O)N(CC(=O)O)C3=C2C(=O)CCC3)cc1	0.17%
CN(c1ccccc1)S(=O)(=O)c1ccc2[nH]c(=O)[nH]c2c1	-38.8%
COc1ccc(Cc2nnc(N/N=C/c3ccccc3O)[nH]c2=O)cc1OC	102% (active)
CCOC(=O)c1cnc(-n2nc(C)cc2C)nc1Nc1cccc(C(C)=O)c1	-11.5%
COc1ccc(OC)c(CCNC(=O)c2nn(C)c3c2CS(=O)(=O)c2ccccc2-3)c1	-12.5%
CCOC(=O)CSC1=C(C#N)C(c2sccc2C)CC(=O)N1 (configuration not stated)	63.2% (active)
CCN1CCCC1CNC(=O)c1cc2cc(OC)c(OC)cc2[nH]1 (configuration not stated)	-5.17%
CCOC(=O)N1CCN(S(=O)(=O)c2ccc(-n3cnnn3)cc2)CC1	-18.3%
Clc1ccc(N/N=C/c2cccs2)nn1	-13.3%
CCOc1ccccc1NC(=O)Cc1cccs1	4.44%
Cc1ccc2[nH]c(=O)c(CN(CC3COCCO3)C(=O)Nc3ccccc3C)cc2c1 (configuration not stated)	18.1%
CCN(CC)S(=O)(=O)c1ccc(N2CC(C(=O)NCc3cccnc3)CC2=O)cc1 (configuration not stated)	-14.9%
Cc1ccc(CSc2nsc(C)c2C#N)cc1	-19.4%
O=C(CN1CCC(O)(c2cccc(C(F)(F)F)c2)CC1)NCCc1ccccc1	-13%

Compound	inhibition
Cc1nn(C(C)C(=O)N2CCOCC2)c(=O)c2nn(-c3ccccc3)c(C)c12 (configuration not stated)	-19%
COc1ccc(NC(=O)/C(Cl)=C(/Cl)S(=O)Cc2ccc(C)cc2)cn1 (configuration not stated)	89% (active)
COc1ccccc1CNS(=O)(=O)c1ccc2c(c1)NC(=O)CS2	-51%
CCn1c(SCC(=O)Nc2nccs2)nnc1-c1ccncc1	102% (active)
CCOC(=O)c1sc(NC(=O)c2ccncc2)nc1C	-25.1%
COc1ccc(C(=O)NN(C)c2nc(-c3ccccc3)cc(C)c2S(C)(=O)=O)cc1	-7.27%
O=S(=O)(c1cc(Cl)ccc1Cl)N1CCN(Cc2ccco2)CC1	-4.75%
CCCOc1ccccc1C1CC(=O)Nc2cc3c(cc21)OCO3 (configuration not stated)	46.2%
Cc1ccc(CNC(=O)CCS(=O)(=O)c2ccc3c(c2)CC(C)N3C(=O)C2CC2)o1 (configuration not stated)	-9.9%
N#CCC(=O)NC1CCC(CC2CCC(NC(=O)CC#N)CC2)CC1 (configuration not stated)	-13.8%
COc1ccccc1C(=O)NC(=S)NC12CC3CC(CC(C3)C1)C2	-5.49%
COc1ccccc1/C=N/N1CCN(Cc2ccccc2Cl)CC1	-27%
CCCCCNC(=O)C1c2ccccc2Oc2ccccc21	-20.8%
COc1cccc(/C=N/Nc2ncc(C(F)(F)F)cc2Cl)c1O	101% (active)
O=C(Nc1nc2ccc([N+](=O)[O-])cc2s1)c1ccc(S(=O)(=O)N2CCCc3ccccc32)cc1	-18.3%
Cc1ccc(NC(=S)NCCc2ccc(Cl)cc2)c(C)c1	-19%
Oc1c(Cl)cc(Cl)c(Cl)c1Cc1c(O)c(Cl)cc(Cl)c1Cl	81% (active)
CCn1c(SCC(=O)NC2CC2)nnc1-c1ccncc1	-7.99%
O=C(N/N=C1\CCSC1)c1cc(Cl)ccc1O	-24.9%
Cc1ccn2c(=O)c(C(=O)NCCC3=CCCCC3)c(O)nc2c1	2.41%
Cc1ccc(C(=O)NC23CC4CC(CC(C4)C2)C3)c(Cl)c1	-45.4%
CC1CCC(NS(=O)(=O)c2ccc3c(c2)CC(=O)N3)CC1 (configuration not stated)	10.7%
Cc1cccc(NC(=O)CSCC(=O)Nc2nnc(C3CC3)s2)c1	-22.8%
O=C(Nc1ccccc1C(=O)NCC1CCCO1)c1ccccc1F (configuration not stated)	-10.3%
COc1ccc(Nc2cc(C)nc(-n3nc(C)cc3C)n2)cc1	75.5% (active)

Compound	inhibition
Cc1ccc(CN(CC(=O)NCC2CCCO2)S(=O)(=O)c2ccc(C)cc2)cc1 (configuration not stated)	-11%
CCOC(=O)c1sc(/N=C/Nc2nc(C)c(C(=O)OCC)s2)nc1C	6.72%
O=C(NCc1ccccc1)C(c1ccccc1)N(C(=O)c1csnn1)c1ccc(F)cc1 (configuration not stated)	-8.26%
Cc1ccc2[nH]c(=O)c(CN(CCCN(C)C)C(=O)Nc3cccc(Cl)c3)cc2c1	109% (active)
CCCCNC(=O)c1cn(CC)c2cc(N3CCN(C(=O)c4ccco4)CC3)c(F)cc2c1=O	-2.76%
COC(=O)c1cccc(C(=O)N2CCCC(Nc3ccc4c(c3)OCCO4)C2)c1 (configuration not stated)	-10.2%
CCCc1ccc(OCC(O)CN2CCN(CCO)CC2)cc1 (configuration not stated)	7.32%
Cc1ccc(C)c(N2CCN(C(=O)CCCn3c(=O)c4cccn4c4cccnc43)CC2)c1	5.08%
Cc1ccc(-c2cn3cc([N+](=O)[O-])ccc3n2)cc1	-2.85%
COc1cc(NC(=O)C2=C(C)OCCS2)c(Cl)cc1C(=O)NCCN1CCN(C)CC1	-25.5%
Cc1cccc(OCC(=O)Nc2ccc(NC(=O)c3ccco3)c(C)c2)c1	-14.3%
CC(C)CNS(=O)(=O)c1ccc(C(=O)Nc2ccc3c(c2)OCO3)cc1	-18.9%
Cc1ccc(C(=O)NCCc2nnc(SCC(=O)Nc3cccc(C(=O)O)c3)n2C)cc1	-36.2%
CCC(=O)N(CCc1ccccc1)Cc1cc2cc(C)ccc2[nH]c1=O	-35.9%
Cc1ccc(O)c(CNc2nc3ccccc3[nH]2)c1	-87.9%
NC(=O)c1ccc(Nc2ccc3nonc3c2[N+](=O)[O-])cc1	-33%
CC[C@H]1CN2CCc3cc(OC)c(OC)cc3[C@@H]2C[C@@H]1C[C@H]1NCCc2cc(OC)c(OC)cc21	106% (active)
CC(C)c1ccc(NC(=O)Cn2ncc3ccccc32)cc1	-106%
O=C(Nc1cccc(Cl)c1)c1cc(S(=O)(=O)N2CCCCC2)c[nH]1	-39.1%
Cc1nnc(N/N=C/c2ccccn2)[nH]c1=O	2.56%
COc1ccc(S(=O)(=O)Nc2ccc3c(c2)OCO3)cc1Cl	-5.73%
COc1ccc(NC(=O)CCCN2C(=O)C(c3ccccc3)Oc3cccnc32)cc1 (configuration not stated)	-1.26%
